In PubChem BioAssay (NCATS) one finds Potency data, which are given here for 40 compounds.

Results filed as inconclusive are left out. Activity calls are given as the source filed them. Calls follow the shape of the dose curve; as a rule, active = well fitted cell-killing curve with a large enough effect; inconclusive = small, poorly fitted or top-dose-only effect, or effect the other way; inactive = no such curve, though single readings can be large or run the other way. Starred links: 1 amine or outer side, 2 acyl side, 3 side chain; linkers in the order of their positions; H or OH if unused. Positions of bridges follow the written chain, without caps; N, C: chain ends. Non-standard residues stand in square brackets, D forms with d. Residues, ends and D or L forms follow the SMILES beside them. Chains are numbered I, II in the order given. Actinocin(9to1) = Cc1c2oc3c(C)ccc(C(=O)[*:1])c3nc-2c(C(=O)[*:2])c(N)c1=O; NMeV = CN[CH](C(=O)O)C(C)C; Sar = CNCC(=O)O
Potency is read from the fitted curve at half-maximal effect.

The nature of the experiment: Quantitative High-Throughput drug screen in 47 multiple myeloma cell lines against the NCATS MIPE library collection: KMS21BM_JCRB cell viability assay (AID 1918974). To be noted: ATP luminescence, 48 h; viability: at 45.8 µM. An excerpt:
PI: Beverly A. Mock Ph.D.
Laboratory of Cancer Biology and Genetics,
Center for Cancer Research, National Cancer Institute,
National Institute of Health, Bethesda, Maryland
Drug resistance and disease progression are common in multiple myeloma (MM) patients, underscoring the need for new therapeutic combinations. […] We hypothesized that effective combinations would reduce MYC expression and enhance p16 activity. […] These preclinical data identify potentially useful drug combinations for evaluation in drug-resistant MM and reveal potential mechanisms of combined drug sensitivity.
Described herein is the primary MIPE qHTS used to cherrypick compounds. Validated compounds were then further tested for potential synergistic activiy.
[1] Peat TJ, Gaikwad SM, Dubois W, Gyabaah-Kessie N, Zhang S, Gorjifard S, Phyo Z, Andres M, Hughitt VK, Simpson RM, Miller MA, Girvin AT, Taylor A, Williams D, D'Antonio N, Zhang Y, Rajagopalan A, Flietner E, Wilson K, Zhang X, Shinn P, Klumpp-Thomas C, McKnight C, Itkin Z, Chen L, Kazandijian D, Zhang J, Michalowski AM, Simmons JK, Keats J, Thomas CJ, Mock BA. Drug combinations identified by high-throughput screening promote cell cycle transition and upregulate Smad pathways in myeloma. Cancer Lett. 2023 Aug 1;568:216284. doi: 10.1016/j.canlet.2023.216284. Epub 2023 Jun 24. PMID: 37356470; PMCID: PMC10408729.
SEQUENCE No. (e.g., 1, 2, 3, etc.); […] (e.g., Cells, Incubation, Reagent, etc.); VALUE and DESCRIPTION.
1; Cells; 5 uL; white, solid bottom 1536-well Greiner assay plate.
2; Compounds; 23 nL; Kalypsis pin tool (Wako USA) equipped with a 1536-well pin head to transfer to the assay plates.
3; Incubation; 48 hours; 37C incubation.
4; Reagent;5uL; CellTiter Glo (Promega).
5; Detector; 425V; Luminescence; Viewlux PerkinElmer.
NOTES (numbers refer to Sequence numbers above)
1. The cell-based screening methods employed in this study were like those previously published. Briefly, the corresponding myeloma cell lines were screened in 1,536-well plates with 500 cells, 5-uL per well for inhibition of cell viability (assessed by measuring ATP levels with CellTiterGlo).
2. NCATS MIPE 4.0 library of approved and investigational drugs were added using the Kalypsis pin tool. Wells treated with DMSO only for 100% viability and media only wells for 0% viability were used as controls.
3. The assay plates were covered and incubated for 48 hours in a 37C, 5% CO2 incubator with controlled humidity.
4. After 48 hours, CellTilter-GloTM luminescent substrate mix (Promega) reagent was added to the assay plate and plates we incubated for 5 min at room temperature.
5. Signal was measured as median relative luminescence units on a ViewLux (PerkinElmer) multiplate reader.
[1] Heske CM, Davis MI, Baumgart JT, Wilson K, Gormally MV, Chen L, Zhang X, Ceribelli M, Duveau DY, Guha R, Ferrer M, Arnaldez FI, Ji J, Tran HL, Zhang Y, Mendoza A, Helman LJ, Thomas CJ. Matrix Screen Identifies Synergistic Combination of PARP Inhibitors and Nicotinamide Phosphoribosyltransferase (NAMPT) Inhibitors in Ewing Sarcoma. Clin Cancer Res. 2017 Dec 1;23(23):7301-7311. doi: 10.1158/1078-0432.CCR-17-1121. Epub 2017 Sep 12. PMID: 28899971; PMCID: PMC6636827.
On to `CC[C@H](CC[C@@H](C)[C@H]1CC[C@H]2[C@@H]3CC=C4C[C@@H](O)CC[C@]4(C)[C@@H]3CC[C@]12C)C(C)C`, for which the Potency entry was “inactive”. The same measure for `CC(C=CC(=O)NO)=C[C@@H](C)C(=O)c1ccc(N(C)C)cc1`: 166 nM (active); for `Nc1nc(N)c2nc(-c3cccc(O)c3)c(-c3cccc(O)c3)nc2n1`: 7430 nM (active). The result for `COc1ccc(S(=O)(=O)Nc2cc(-c3c(O)ccc4ccccc34)c(O)c3ccccc23)cc1` reads 18700 nM (active). The same measure for `COc1cc2c(cc1OC)[C@@H]1C(=O)c3ccc4c(c3O[C@@H]1CO2)C=CC(C)(C)O4`: 66.2 nM (active); for `N=c1ccn2c(n1)O[C@H]1[C@@H](O)[C@@H](CO)O[C@H]12`: 2960 nM (active); for `Cn1cc(-c2cnn3c(N)c(Br)c([C@H]4CCCNC4)nc23)cn1`: 833 nM (active). Regarding `Cc1c2oc3c(C)ccc(C(=O)NC4C(=O)NC(C(C)C)C(=O)N5CCCC5C(=O)N(C)CC(=O)N(C)C(C(C)C)C(=O)OC4C)c3nc-2c(C(=O)NC2C(=O)NC(C(C)C)C(=O)N3CCCC3C(=O)N(C)CC(=O)N(C)C(C(C)C)C(=O)OC2C)c(N)c1=O` (stereo not given) (I: TVP[Sar][NMeV] / II: TVP[Sar][NMeV]; ester I:1-I:C, II:1-II:C; linker I:N-II:N via Actinocin(9to1); configuration not given here), the Potency entry was “inactive”.

On to `Oc1cc(-c2nc(-c3ccccc3)[nH]c2-c2ccncc2)ccc1Cl`, for which the Potency is 3320 nM (active). The result for `COc1cc(C[C@@H](CO)[C@H](CO)Cc2ccc(O)c(OC)c2)ccc1O` reads 2350 nM (active); that for `CC[C@H]1OC(=O)[C@H](C)[C@@H](O[C@H]2C[C@@](C)(OC)[C@@H](O)[C@H](C)O2)[C@H](C)[C@@H](O[C@@H]2O[C@@H](C)C[C@H](N(C)C)[C@@H]2O)[C@](C)(O)C[C@@H](C)C(=O)[C@H](C)[C@@H](O)[C@]1(C)O`, “inactive”; that for `CON=C(C(=O)N[C@@H]1C(=O)N2C(C(=O)O)=C(Cn3ccc(=N)n3CCO)CS[C@H]12)c1csc(N)n1`, “inactive”. The result for `CCN(CC)Cc1ccc2cc(COC(=O)Nc3ccc(C(=O)NO)cc3)ccc2c1` reads 41.8 nM (active). The same measure for `C[C@]12CC[C@@H]3c4ccc(O)cc4CC[C@H]3[C@H]1CC[C@H]2O`: 3320 nM (active). On to `COc1ccc2c(c1OC)C(=O)OC2[C@H]1c2c(cc3c(c2OC)OCO3)CCN1C` (stereo not given in full), for which the Potency was 148 nM (active).

On to `N#Cc1c(NC(=O)c2cccc3ccccc23)sc2c1CCCC2`, for which the Potency is 526 nM (active). The result for `COc1cc(OC)cc(-c2ccc3ncc4ccc(=O)n(-c5ccc(N6CCNCC6)c(C(F)(F)F)c5)c4c3c2)c1` reads 5260 nM (active); that for `CC(C)N1[N]C(=C2C=c3cc(O)ccc3=N2)c2c(N)ncnc21`, 2090 nM (active).

With `CC(C(C)N1CC(=O)NC(=O)C1)N1CC(=O)NC(=O)C1` (stereo not given), the Potency is 332 nM (active).

On to `c1coc(CNc2ncnc3nc[nH]c23)c1`, for which the Potency result was “inactive”. The same measure for `CCOC(=O)[C@H](CCc1ccccc1)N[C@@H](C)C(=O)N1[C@@H](C(=O)O)C[C@H]2CCC[C@@H]21`: 5260 nM (active). The same measure for `Nc1ncn([C@@H]2O[C@H](CO)[C@@H](O)[C@@H]2O)c(=O)n1`: 1870 nM (active); for `CCc1cnn2c(NCc3ccc[n+]([O-])c3)cc(N3CCCC[C@@H]3CCO)nc12`: 13.2 nM (active); for `NC(=NCCCCCCN=C(N)N=C(N)Nc1ccc(Cl)cc1)N=C(N)Nc1ccc(Cl)cc1`: 7430 nM (active). The result for `CC[C@@]1([C@@H]2O[C@@H]([C@H]3O[C@@](O)(CO)[C@H](C)C[C@H]3C)C[C@H]2C)CC[C@H]([C@]2(C)CC[C@]3(C[C@H](O)[C@@H](C)[C@@H]([C@@H](C)[C@@H](OC)[C@H](C)C(=O)O)O3)O2)O1` reads 144 nM (active). `c1cncc(CN2CCC(n3ncc4c(N5CCOCC5)nc(-c5ccc6[nH]ccc6c5)nc43)CC2)c1`: the Potency result is “inactive”.

With `Oc1ccc(-c2ccc(-c3cc(Nc4cccc(CNC5CC5)c4)n[nH]3)cc2)c(O)c1`, the Potency is 590 nM (active). Regarding `CC(C)(N)c1ccc(-c2nc3ccccc3nc2-c2ccccc2)cc1`, the Potency was 5260 nM (active). The result for `CC(=O)O[C@H]1C[C@@H]2CC[C@H]3[C@H]4C[C@H]([N+]5(C)CCCCC5)[C@@H](OC(C)=O)[C@@]4(C)CC[C@@H]3[C@@]2(C)C[C@H]1N1CCCCC1` reads “inactive”; that for `COc1cc([C@@H]2c3cc4c(cc3[C@@H](O[C@@H]3O[C@@H]5CO[C@@H](c6cccs6)O[C@@H]5[C@H](O)[C@@H]3O)[C@H]3COC(=O)[C@H]23)OCO4)cc(OC)c1O`, 1870 nM (active); that for `O=C(O)c1ccc(Nc2ncc3c(n2)-c2ccc(Cl)cc2C(c2c(F)cccc2F)=NC3)cc1`, 743 nM (active).

Take `CCNC(=O)Nc1ccc(-c2nc3c(c(N4CCOC[C@H]4C)n2)CCN(C2COC2)C3)cc1`: the Potency was 2350 nM (active). The same measure for `Cc1onc(-c2ccccc2)c1C(=O)N[C@@H]1C(=O)N2[C@@H](C(=O)O)C(C)(C)S[C@@H]12`: “inactive”; for `NC(=O)Nc1cc(-c2ccc(CN3CCOCC3)cc2)sc1C(N)=O`: 1320 nM (active). The same measure for `N#Cc1c(C2CCNCC2)cc(-c2c(O)cccc2OCC2CC2)nc1N`: 16600 nM (active); for `CNC(=O)c1cccc(-c2ccc3c(N4CCOC[C@H]4C)nc(N4CCOC[C@H]4C)nc3n2)c1`: 166 nM (active); for `CC(=CC(=O)Nc1ccccc1C(=O)O)c1ccc2ccccc2c1`: “inactive”. The same measure for `CN(C)c1ccc(C(=O)NCCCCCCC(=O)NO)cc1`: 41.8 nM (active). In the case of `C#Cc1cccc(Nc2ncnc3cc(OCCOC)c(OCCO)cc23)c1`, the Potency is 132 nM (active). As to `COc1ccc(CCC(=O)c2c(O)cc(O[C@@H]3O[C@H](CO)[C@@H](O)[C@H](O)[C@@H]3O[C@@H]3O[C@@H](C)[C@H](O)[C@@H](O)[C@@H]3O)cc2O)cc1O`, the Potency entry was “inactive”.
